Results on 55 molecules are retold here after PubChem BioAssay AID547 (Emory University Molecular Libraries Screening Center, 2006).

SMILES strings stand for the structures. Screen size: about 1,300 compounds; about 10 (0.8%) were called active. The rule behind the calls is not given here. For the sample, actives were picked, then their nearest neighbours and some compounds at random.

This assay has as its target Chaperone protein DnaK (Escherichia coli (strain K12)) (UniProt P0A6Y8). Nature of the assay: E. coli DnaK chaperone inhibitors, primary screen, luminescence, E. coli K12 (AID 547).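 Note: tested at 10 µM.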 The conditions noted are these: DnaK chaperone assay, luminescence read-out; stronger effect = lower value.
Regarding `NC(=O)N1c2ccccc2C=Cc2ccccc21`, the luminescence was 2.7e+06 cps (inactive).

`COc1[nH]c2ccc(F)cc2c1C(=O)OCC1CCN(CCNS(C)(=O)=O)CC1`: the luminescence was 3e+06 cps (inactive).

`CN1CCc2cc(NC(=O)Nc3cccnc3)ccc21`: the luminescence was 2.6e+06 cps (inactive).

Take `NCC(O)c1ccc(O)c(O)c1` (stereo not given): the luminescence is 2.7e+06 cps (inactive).

As to `O=C(Nc1ccccc1)c1cc([N+](=O)[O-])ccc1Cl`, the luminescence is 2.6e+06 cps (inactive).

Turning to `O=c1[nH]c2cc(C(F)(F)F)ccc2n1-c1cc(C(F)(F)F)ccc1O`, the luminescence is 2.6e+06 cps (inactive).

Regarding `CCNC(=O)[C@H]1O[C@@H](n2cnc3c(N)nc(NCCc4ccc(CCC(=O)O)cc4)nc32)C(O)[C@H]1O` (stereo not given in full), the luminescence is 2.4e+06 cps (inactive).

As to `O=C(Nc1ccc([N+](=O)[O-])cc1Cl)c1cc(Cl)ccc1O`, the luminescence is 1.7e+06 cps (active).

As to `C[C@]12CC[C@@H]3c4ccc(O)cc4CC[C@H]3[C@@H]1CC[C@@H]2O`, the luminescence is 2.9e+06 cps (inactive).

In the case of `CNC(=O)[C@H]1O[C@@H](n2cnc3c(NCc4ccc(N)cc4)ncnc32)C(O)[C@H]1O` (stereo not given in full), the luminescence was 2.7e+06 cps (inactive).

Consider `CC(N)C1CCC(C(=O)Nc2ccncc2)CC1` (stereo not given), for which the luminescence was 2.8e+06 cps (inactive).

On to `O=c1onc2cnc3ccccc3n12`, for which the luminescence was 2.2e+06 cps (inactive).

Turning to `CC(=O)O[C@H]1CC2(C)[C@@H](C[C@@H](O)[C@H]3[C@@]4(C)CC[C@@H](O)[C@@H](C)[C@@H]4CC[C@@]32C)C1=C(CCC=C(C)C)C(=O)O` (stereo not given in full), the luminescence is 2.8e+06 cps (inactive).

On to `CCCCCCCCCCCCCCCCCCOC[C@H](COP(=O)([O-])OCC[N+](C)(C)C)OC`, for which the luminescence is 2.6e+06 cps (inactive).

`CN(C)c1nc(N)c(C(=O)N=C(N)N)nc1Cl`: the luminescence was 2.5e+06 cps (inactive).

On to `CCCC(=O)NCCc1c2n(c3ccc(OC)cc13)CCCc1ccccc1-2`, for which the luminescence was 2.6e+06 cps (inactive).

On to `CN(C)c1nc(N(C)C)nc(N(C)C)n1`, for which the luminescence was 2.4e+06 cps (inactive).

Take `CCCCCCCCCC[Si](C)(C)CCC(=O)NC(Cc1ccc(C)cc1)c1ccccc1` (stereo not given): the luminescence was 2.8e+06 cps (inactive).

With `CC(N)=NCCC[C@H](N)C(=O)O`, the luminescence is 2.6e+06 cps (inactive).

Take `Cc1nc2ccccn2c(=O)c1CCN1CCC(C(=O)c2ccc(F)cc2)CC1`: the luminescence was 2.5e+06 cps (inactive).

As for `O=c1n(CCCN2CCN(c3cccc(Cl)c3)CC2)nc2ccccn12`, the luminescence is 2.5e+06 cps (inactive).

In the case of `O=C(O)/C(=C/c1c(C(=O)O)[nH]c2cc(Cl)cc(Cl)c12)c1ccccc1`, the luminescence is 2.5e+06 cps (inactive).

Turning to `CN(C)c1cc2c(Nc3ccc4c(cnn4Cc4ccccc4)c3)ncnc2cn1`, the luminescence was 3e+06 cps (inactive).

As to `O=C(O)/C=C/c1cnc[nH]1`, the luminescence is 2.2e+06 cps (inactive).

On to `CCN1CCc2nc(N)oc2CC1`, for which the luminescence was 2.6e+06 cps (inactive).

For the molecule `CN=c1nc(-c2ccccc2)n(-c2ccccc2)s1`, the luminescence is 2.4e+06 cps (inactive).

As to `N[C@@H](Cc1c[nH]c2ccccc12)C(=O)O`, the luminescence is 2.2e+06 cps (inactive).

Consider `O=C(O)C1=CC(=C(c2ccc(O)c(C(=O)O)c2)c2ccc(O)c(C(=O)O)c2)C=CC1=O`, for which the luminescence is 1.2e+06 cps (active).

`CC1C(=O)N(C)C(=O)c2nc[nH]c21` (stereo not given): the luminescence was 2.4e+06 cps (inactive).

In the case of `COc1ccc(CCN(C)CCCC(C#N)(c2cc(OC)c(OC)c(OC)c2)C(C)C)cc1OC` (stereo not given), the luminescence was 2.5e+06 cps (inactive).

For the molecule `NC(=O)CC[C@H](N)C(=O)O`, the luminescence is 2.9e+06 cps (inactive).

On to `CCN(CC)CCCC(C)Nc1c2ccc(Cl)cc2nc2ccc(OC)cc12` (stereo not given), for which the luminescence was 2.3e+06 cps (inactive).

As for `O=C(O)c1cc(=O)cc(C(=O)O)[nH]1`, the luminescence was 2.7e+06 cps (inactive).

As to `CC1(C)CCC=[N+]1[O-]`, the luminescence is 2.6e+06 cps (inactive).

On to `CC(COc1ccc(/C=C/c2ccccc2)cc1)[N+](C)(C)C` (stereo not given), for which the luminescence was 2.1e+06 cps (inactive).

`CCn1c(=O)[nH]c2cc(Cl)c(Cl)cc21`: the luminescence was 3.1e+06 cps (inactive).

Take `Oc1ccc(O)cc1`: the luminescence is 2.9e+06 cps (inactive).

On to `CCCCS(=N)(=O)CCC(N)C(=O)O` (stereo not given), for which the luminescence was 1.9e+06 cps (inactive).

For the molecule `O=C1N=C(O)CN1/N=C/c1ccc(-c2ccc([N+](=O)[O-])cc2)o1`, the luminescence is 3e+06 cps (inactive).

Consider `CCCCCCCCCCCCCCCCCC(=O)NCC(COP(=O)([O-])OCC[N+](C)(C)C)OCC` (stereo not given), for which the luminescence is 2.8e+06 cps (inactive).

As for `OCC1NC[C@@H](O)C(O)[C@@H]1O` (stereo not given in full), the luminescence was 2.4e+06 cps (inactive).

With `Cc1cc(C)c(NC(=O)C[C@H](CC(=O)O)c2cccc3ccccc23)c(C(=O)N2CCC3(CCCC3)CC2)c1`, the luminescence was 2.4e+06 cps (inactive).

Consider `Cc1ccc(C(=O)O[C@H](C(=O)O)[C@H](OC(=O)c2ccc(C)cc2)C(=O)O)cc1` (tested in a mixture with another compound), for which the luminescence is 2.5e+06 cps (inactive).

With `NCC(O)C1CCCCCCC1` (stereo not given), the luminescence is 2.9e+06 cps (inactive).

For the molecule `O=C(OCCN1CCCCC1)c1c[nH]c2ccccc12`, the luminescence was 2.9e+06 cps (inactive).

With `O=C(O)c1cc([N+](=O)[O-])ccc1NCCCc1ccccc1`, the luminescence is 2.6e+06 cps (inactive).

In the case of `O=C(c1ccccc1)c1ccc2n1CCC2C(=O)O` (stereo not given), the luminescence is 2.9e+06 cps (inactive).

For `Cc1ccc(N(CC2=NCCN2)c2cccc(O)c2)cc1`, the luminescence was 2.5e+06 cps (inactive).

On to `N#CC(Cc1ccc(O)c(O)c1)C(=O)N1CCc2ccccc21` (stereo not given), for which the luminescence was 2.2e+06 cps (inactive).

In the case of `CCOC(=O)C1=C[C@]2(CC)CCCN3CCc4c(n1c1ccccc41)[C@@H]32`, the luminescence is 2.3e+06 cps (inactive).

For `O=C(O)CC1CCCc2ccccc2C1O` (stereo not given), the luminescence was 2.7e+06 cps (inactive).

Consider `COc1cc2nc(N3CCN(C(=O)OCc4ccccc4)C(C(=O)NC(C)(C)C)C3)nc(N)c2cc1OC` (stereo not given), for which the luminescence is 2.3e+06 cps (inactive).

In the case of `CC(C)OC(=O)C(C)(C)Oc1ccc(C(=O)c2ccc(Cl)cc2)cc1`, the luminescence was 2.9e+06 cps (inactive).

With `Nn1nnc2ccccc21`, the luminescence is 2.9e+06 cps (inactive).

Regarding `CCCCN1CCC(COC(=O)c2cc(Cl)c(N)c3c2OCCO3)CC1`, the luminescence was 2.2e+06 cps (inactive).
